Reference: PubChem BioAssay
Values without a mark were called inactive. Entries that show only a call come without a potency. For some of these results: Potency and affinity values are given separately. Activity calls are given as the source filed them. Unless noted, how the calls were made is not given here.

Legend:
[1] = antimalarial activity against Dd2 strain (AID 2302;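 active means growth inhibition above 50% at the single 2 µM test dose, taken to imply half-maximal potency below 2 µM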); conditions: P. falciparum Dd2 in RBCs, LDH growth readout, 72 h; at 2 µM; stronger effect = higher value
[2] = human hepatoma cell viability loss – ATP luminescence, cytotoxicity control for P. falciparum antimalarial project, primary screen (AID 2303;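 active means inhibition above 50%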); conditions: HepG2 viability, 24-48 h, at 10 µM, stronger effect = higher value
[3] = target: L-lactate dehydrogenase (Plasmodium falciparum (isolate CDC / Honduras)) (UniProt Q27743); test: PfLDH activity inhibition – cell lysate, 3D7 strain, counter-screen for P. falciparum growth inhibition project (AID 2304); conditions: P. falciparum 3D7 crude extract, LDH APAD/NBT absorbance; at 2 µM; stronger effect = higher value
Chain of L-lactate dehydrogenase (Plasmodium falciparum (isolate CDC / Honduras)) (Q27743 whole entry, looked up): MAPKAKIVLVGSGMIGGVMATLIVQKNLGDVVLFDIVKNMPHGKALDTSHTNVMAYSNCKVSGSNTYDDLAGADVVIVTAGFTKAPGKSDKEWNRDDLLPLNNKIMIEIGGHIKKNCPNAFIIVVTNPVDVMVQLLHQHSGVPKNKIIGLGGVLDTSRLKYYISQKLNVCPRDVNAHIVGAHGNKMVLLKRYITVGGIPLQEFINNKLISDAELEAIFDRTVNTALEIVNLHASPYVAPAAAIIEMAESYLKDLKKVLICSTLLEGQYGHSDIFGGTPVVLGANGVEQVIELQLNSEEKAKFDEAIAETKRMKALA

[4] = inhibition of 3D7 malaria parasite growth – strain 3D7 (AID 2306); conditions: P. falciparum 3D7 erythrocytic growth, LDH absorbance, 72 h; at 2 µM; stronger effect = higher value
[5] = target: Calcium-dependent protein kinase 1 (Plasmodium falciparum (isolate 3D7)) (UniProt P62344); test: PfCDPK1 kinase inhibitors, biochemical, TCAMS library (AID 1159585; cut-off not given, nearly all actives have IC50 up to about 0.98 µM;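 further: inhibitors leave more ATP so luminescence rises with inhibition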); conditions: recombinant PfCDPK1, Kinase-Glo ATP depletion luminescence
Chain of Calcium-dependent protein kinase 1 (Plasmodium falciparum (isolate 3D7)) (P62344 whole entry, looked up): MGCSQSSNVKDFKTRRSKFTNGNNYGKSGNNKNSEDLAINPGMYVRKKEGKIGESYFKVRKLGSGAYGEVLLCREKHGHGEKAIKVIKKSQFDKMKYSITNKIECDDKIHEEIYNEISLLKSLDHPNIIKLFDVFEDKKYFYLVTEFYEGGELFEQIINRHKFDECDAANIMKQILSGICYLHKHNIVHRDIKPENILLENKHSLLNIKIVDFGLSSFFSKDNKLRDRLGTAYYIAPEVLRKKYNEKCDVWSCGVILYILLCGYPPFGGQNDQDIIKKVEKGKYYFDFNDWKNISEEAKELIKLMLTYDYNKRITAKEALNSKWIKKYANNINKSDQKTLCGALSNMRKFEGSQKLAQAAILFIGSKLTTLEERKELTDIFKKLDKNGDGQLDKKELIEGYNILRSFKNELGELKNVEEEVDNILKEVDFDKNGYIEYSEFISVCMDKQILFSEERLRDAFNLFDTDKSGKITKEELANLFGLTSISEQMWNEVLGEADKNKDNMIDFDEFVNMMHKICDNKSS

[6] = target: Plasmodium falciparum protein kinase 6 (PK6, PF3D7_1337100) (UniProt Q8IDW1); test: PfPK6 kinase inhibitors, biochemical, TCAMS library (AID 1159586); conditions: recombinant PfPK6, Kinase-Glo ATP depletion luminescence
Chain of Plasmodium falciparum protein kinase 6 (PK6, PF3D7_1337100) (Q8IDW1 1-305): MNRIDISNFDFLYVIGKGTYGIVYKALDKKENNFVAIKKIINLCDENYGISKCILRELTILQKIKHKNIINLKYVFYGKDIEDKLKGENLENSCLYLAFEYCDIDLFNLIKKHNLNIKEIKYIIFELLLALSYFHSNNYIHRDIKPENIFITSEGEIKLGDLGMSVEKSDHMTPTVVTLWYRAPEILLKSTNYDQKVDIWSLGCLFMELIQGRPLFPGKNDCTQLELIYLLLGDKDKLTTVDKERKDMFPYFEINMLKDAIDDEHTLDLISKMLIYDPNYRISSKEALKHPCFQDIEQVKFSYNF

[7] = target: Protein kinase 7 (PK7), Plasmodium falciparum 3D7 (PF3D7_0213400) (UniProt Q7YTF7); test: inhibition of Plasmodium PK7 catalytic activity – biochemical, TCAMS antimalarial set, Kinase-Glo luminescence (AID 1159587); conditions: recombinant PfPK7, Kinase-Glo ATP depletion luminescence
Chain of Protein kinase 7 (PK7), Plasmodium falciparum 3D7 (PF3D7_0213400) (Q7YTF7 1-343): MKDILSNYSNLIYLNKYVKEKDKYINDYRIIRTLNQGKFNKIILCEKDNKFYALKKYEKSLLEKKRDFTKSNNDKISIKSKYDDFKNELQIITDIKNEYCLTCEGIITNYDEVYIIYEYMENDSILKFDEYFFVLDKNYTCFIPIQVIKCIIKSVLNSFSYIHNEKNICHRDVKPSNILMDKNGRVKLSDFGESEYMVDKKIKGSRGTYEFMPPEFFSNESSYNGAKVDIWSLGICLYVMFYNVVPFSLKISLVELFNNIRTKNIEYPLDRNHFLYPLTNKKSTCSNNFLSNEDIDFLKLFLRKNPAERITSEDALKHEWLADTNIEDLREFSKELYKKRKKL

[8] = target: Calcium-dependent protein kinase 4 (Plasmodium falciparum (isolate 3D7)) (UniProt Q8IBS5); test: PfCDPK4 kinase inhibitors, biochemical, TCAMS library (AID 1159588; cut-off not given, nearly all actives have IC50 up to about 0.91 µM); conditions: recombinant PfCDPK4, Kinase-Glo ATP depletion luminescence
Chain of Calcium-dependent protein kinase 4 (Plasmodium falciparum (isolate 3D7)) (Q8IBS5 whole entry, looked up): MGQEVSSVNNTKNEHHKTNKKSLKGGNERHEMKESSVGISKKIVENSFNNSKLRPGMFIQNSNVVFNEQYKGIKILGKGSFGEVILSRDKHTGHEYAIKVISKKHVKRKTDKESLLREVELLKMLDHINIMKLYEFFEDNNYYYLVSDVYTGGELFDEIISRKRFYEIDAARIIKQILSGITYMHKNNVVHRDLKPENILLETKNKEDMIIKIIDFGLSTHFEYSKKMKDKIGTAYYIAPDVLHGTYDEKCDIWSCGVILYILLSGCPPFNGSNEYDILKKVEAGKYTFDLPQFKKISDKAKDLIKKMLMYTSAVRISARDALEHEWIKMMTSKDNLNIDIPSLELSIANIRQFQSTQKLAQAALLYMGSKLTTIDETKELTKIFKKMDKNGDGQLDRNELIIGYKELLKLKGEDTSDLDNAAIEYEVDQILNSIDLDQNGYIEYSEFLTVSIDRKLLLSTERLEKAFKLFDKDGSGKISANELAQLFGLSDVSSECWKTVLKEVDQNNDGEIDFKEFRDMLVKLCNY

Row | SMILES | growth inhibition [1] | inhibition [2] | inhibition [3] [%] | growth inhibition [4] | outcome [5] | outcome [6] | outcome [7] | outcome [8]
1 | CCn1c(Sc2ccc(C#N)c([N+](=O)[O-])c2)nnc1-c1ccc(Cl)cc1 | 93% (active) | 0% | 6 | 97% (active) | inactive | inactive | inactive | inactive
2 | Cc1nnsc1C(=O)Nc1cccc(-c2ccc(-c3nc4ccccc4[nH]3)s2)c1 | 13% | 55% (active) | -3 | 89% (active) | inactive | inactive | inactive | inactive
3 | Cc1cccc2[nH]c(-c3ccc(-c4ccc(CNCc5ccc(CN)cc5)cc4)s3)nc12 | 85% (active) | 4% | -8 | 101% (active) | inactive | inactive | inactive | inactive
4 | Cc1ccc(C(NC(=O)c2ccccc2)c2ccc3cccnc3c2O)cc1 (stereo not drawn) | 72% (active) | 53% (active) | 7 | 92% (active) | inactive | inactive | inactive | inactive
5 | CC1(C)N=C(N)N=C(N)N1OCCSc1ccc(Cl)c(Cl)c1 | 95% (active) | 65% (active) | -1 | 96% (active) | inactive | inactive | inactive | inactive
6 | CCCOc1ccccc1C(=O)Nc1nonc1-c1ccc(OCC)c(OCC)c1 | 89% (active) | 46% | -4 | 99% (active) | inactive | inactive | inactive | inactive
7 | CCN(CC)CCCC(C)Nc1c(-c2ccc(OC)cc2)cnc2ccccc12 (stereo not drawn) | 38% | 3% | -6 | 93% (active) | inactive | inactive | inactive | inactive
8 | CCCCCC(C)C(C)c1cc(O)c2c(c1)OC(C)(C)CC2(O)c1ccnn1C (stereo not drawn) | 95% (active) | 20% | 4 | 98% (active) | inactive | inactive | inactive | inactive
9 | Cc1cc(=O)[nH]c(NC#N)n1 | 3% | 8% | 0 | 99% (active) | inactive | inactive | inactive | inactive
10 | COc1ccc(C2CCN(CCCCNC(=O)c3ccc(NC(=O)c4ccc(Cl)cc4)cc3)CC2)cc1Cl | 75% (active) | 28% | 4 | 97% (active) | inactive | inactive | inactive | inactive
11 | NC(N)=Nc1ccc(C(=O)O)c(O)c1 | 1% | -3% | -3 | 94% (active) | inactive | inactive | inactive | inactive
12 | CCCc1c(C(=O)OCC)c2cc(O)ccc2n1-c1ccc(OC)cc1 | 99% (active) | -2% | 0 | 100% (active) | inactive | inactive | inactive | inactive
13 | CCN(CC)C(=NCCCCCCN=C(/N=C(/N)Nc1ccc(C)cc1)N(CC)CC)/N=C(/N)Nc1ccc(C)cc1 | 98% (active) | 10% | -3 | 97% (active) | inactive | inactive | inactive | inactive
14 | O=C(/C=C/c1ccc(Cl)c(Cl)c1)NCCCCCN1CCCN(C(=S)Nc2cccc(Cl)c2)CC1 | 7% | 19% | 0 | 93% (active) | inactive | inactive | inactive | inactive
15 | CN(c1ccc(NC(=O)c2ccc(F)cc2)cc1)C1CCN(Cc2cccc(F)c2)C1 (stereo not drawn) | 74% (active) | 3% | -2 | 81% (active) | inactive | inactive | inactive | inactive
16 | CN1CCN(c2ccnc3cc4c(cc23)N(C(=O)Nc2ccc3c(c2)CCCC3=O)CC4)CC1 | 64% (active) | 5% | -5 | 100% (active) | inactive | inactive | inactive | inactive
17 | CC(C)NCc1ccc(OCc2cccc(COc3ccc(CNC(C)C)cc3I)c2)c(I)c1 | 92% (active) | 100% (active) | 6 | 101% (active) | inactive | inactive | inactive | inactive
18 | CCCCC1(NC(=O)[C@@H](Nc2ccc(C#N)c3ccccc23)C2CCCCC2)CCCCC1 | 84% (active) | 8% | 0 | 91% (active) | inactive | inactive | inactive | inactive
19 | COc1ccc(-c2cccc(NC(=O)c3cccc(Cl)c3)c2)cc1CN(C)CCN(C)C | 73% (active) | 32% | 4 | 101% (active) | inactive | inactive | inactive | inactive
20 | COc1ccc(Cc2c(C)nc3nc(N)nc(N)c3c2C)cc1OC | -4% | 66% (active) | -1 | 93% (active) | inactive | inactive | inactive | inactive
21 | CC(C)COc1ccc(Cl)cc1Cc1ccc(-c2nc3ccc(Br)cc3[nH]2)o1 | 75% (active) | 19% | -3 | 80% (active) | inactive | inactive | inactive | inactive

Row | SMILES | growth inhibition [1] | inhibition [2] | inhibition [3] [%] | growth inhibition [4] | outcome [5] | outcome [6] | outcome [7] | outcome [8]
22 | c1ccc(OCCCCN2CCCCC2)cc1 | 1% | 2% | -11 | 95% (active) | inactive | inactive | inactive | inactive
23 | NCc1ccc(CNCc2cccc(-c3ccc(-c4nc5ccc(C(F)(F)F)cc5[nH]4)cc3)c2)cc1 | 90% (active) | 13% | -7 | 98% (active) | inactive | inactive | inactive | inactive
24 | C=CCC(C)n1ncc2c3c(N)nc(N)nc3ccc21 (stereo not drawn) | 95% (active) | 66% (active) | -3 | 93% (active) | inactive | inactive | inactive | inactive
25 | CCC(C)NC(=O)CN1CN(c2ccccc2)C2(CCN(C(=O)c3ccc(C(C)(C)C)cc3)CC2)C1=O (stereo not drawn) | 100% (active) | -6% | -4 | 101% (active) | inactive | inactive | inactive | inactive
26 | O=C(N[C@H]1CCN(Cc2ccc(OCCCN3CCCCC3)cc2)C1)c1ccc(Oc2ccccc2)cc1 | 11% | 56% (active) | 6 | 96% (active) | inactive | inactive | inactive | inactive
27 | CC(c1cccc(S(=O)(=O)NCc2ccc(Cl)cc2Cl)c1)N1CCC(N2CCCCC2)CC1 (stereo not drawn) | 40% | 36% | -2 | 100% (active) | inactive | inactive | inactive | inactive
28 | CCN1CCN(CCNc2c3ccccc3nc3ccccc23)CC1 | 8% | 45% | 0 | 93% (active) | inactive | inactive | inactive | inactive
29 | O=C(Nc1ccc(Cl)cc1Cl)NC1CCN(CCCCCNC(=O)[C@@H]2C[C@H]2c2ccc(Cl)c(Cl)c2)CC1 | 30% | 67% (active) | 0 | 100% (active) | inactive | inactive | inactive | inactive
30 | COc1ccc2nc(N3CCN(C(=O)OC(C)(C)C)CC3)nc(NCCCc3ccccc3)c2c1 | 95% (active) | 9% | -2 | 102% (active) | inactive | inactive | inactive | inactive
31 | CN(CCS(C)(=O)=O)Cc1ccc(-c2ccc3ncnc(Nc4ccc(OCc5cccc(F)c5)c(Cl)c4)c3c2)o1 | 65% (active) | 25% | -1 | 101% (active) | inactive | inactive | inactive | inactive
32 | O=S(=O)(NC1CCN(c2ccnc3cc(Cl)ccc23)C1)c1cccs1 (stereo not drawn) | 76% (active) | 6% | -4 | 102% (active) | inactive | inactive | inactive | inactive
33 | CCOc1cc(C(=O)Nc2cccnc2)ccc1-c1nc2cc(Cl)c(Cl)cc2[nH]1 | 70% (active) | 9% | 0 | 100% (active) | inactive | inactive | inactive | inactive
34 | c1ccc2c(c1)ncc1c3ccccc3[nH]c21 | 36% | -1% | -6 | 95% (active) | inactive | inactive | inactive | inactive
35 | Cc1cc(N[C@@H](CC(C)C)C(=O)NCCOc2ccccc2)nc(Nc2ccccc2)n1 | 9% | 9% | -2 | 93% (active) | inactive | inactive | inactive | inactive
36 | CCc1ccc(NC(=O)N(CCCn2ccnc2)Cc2csc(-c3ccc(CNCc4ccccc4)cc3)n2)cc1 | 39% | 9% | 3 | 103% (active) | inactive | inactive | inactive | inactive
37 | CC(Cc1ccc(NC(=O)c2ccc(NCCc3ccccc3)cc2)cc1)NCCc1cccc(Cl)c1 (stereo not drawn) | 1% | 25% | 4 | 92% (active) | inactive | inactive | inactive | inactive
38 | COc1cc2ncnc(Nc3ccc(OCc4ccccc4Br)c(Cl)c3)c2cc1OC | 6% | 25% | -4 | 96% (active) | inactive | inactive | inactive | inactive
39 | Nc1ncc(-c2ccc3nccc(-c4ccncc4)c3c2)cc1S(=O)(=O)N1CCOCC1 | 99% (active) | 39% | -1 | 100% (active) | inactive | inactive | inactive | inactive
40 | COc1cccc2cc(C(=O)N[C@@H](CC(C)C)C(=O)N[C@H](/C=N/N3CC(=O)NC3=O)CC(C)C)oc12 | 64% (active) | 3% | 2 | 86% (active) | inactive | inactive | inactive | inactive
41 | Cc1ccccc1C1CCN(C2CCC(NC(=O)/C=C/c3cc(F)cc(F)c3)CC2)CC1 (stereo not drawn) | 33% | 53% (active) | 3 | 99% (active) | inactive | inactive | inactive | inactive
